# Screening data as filed in PubChem.
# This is a sample that favours compounds with a hit; in the whole collection about 3.7% have one here.
# Smad3 inh = inhibitors of human Smad3 transcription factor binding | P84022 | TR-FRET Smad3/Dy647-FoxH1 peptide binding, europium anti-His | inhibition, % at 25 µM | 88,000 compounds, 0.29% hits | AID 630;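 active means compounds that reduce the energy-transfer binding signal between the protein and its labelled peptide by more than half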;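 further: 0% = Smad3 plus labelled peptide maximal FRET and 100% = peptide-only background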
# ERb coact inh = ER-beta (human) coactivator binding inhibition; 86,000 compounds, 1.3% hits; inhibition, % at 25.6 µM; AID 633; TR-FRET ER-beta LBD / SRC1-Cy5 peptide binding; receptor agonist-loaded with 1 µM estradiol;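 active means compounds whose percent inhibition of the receptor-coactivator binding signal exceeds about 50% in the single-dose screen, limit read from the data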;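 further: 0% = receptor plus peptide wells without compound and 100% = peptide-only wells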
# ERa coact pot = ER-alpha (human) coactivator binding potentiation; P03372; TR-FRET ERalpha-LBD/SRC-Cy5 coactivator binding, 2 h; 100 = basal binding, no effect; coactivator binding (% of control), % at 25.6 µM; 86,000 compounds, 1.3% hits; in the data active means activity above about 200%;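 further: binding measured in presence of low estradiol as agonist stimulus; 0% = peptide alone without receptor and 100% = receptor with peptide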
# Target sequence (P03372 whole entry, looked up, the tested form may be a part): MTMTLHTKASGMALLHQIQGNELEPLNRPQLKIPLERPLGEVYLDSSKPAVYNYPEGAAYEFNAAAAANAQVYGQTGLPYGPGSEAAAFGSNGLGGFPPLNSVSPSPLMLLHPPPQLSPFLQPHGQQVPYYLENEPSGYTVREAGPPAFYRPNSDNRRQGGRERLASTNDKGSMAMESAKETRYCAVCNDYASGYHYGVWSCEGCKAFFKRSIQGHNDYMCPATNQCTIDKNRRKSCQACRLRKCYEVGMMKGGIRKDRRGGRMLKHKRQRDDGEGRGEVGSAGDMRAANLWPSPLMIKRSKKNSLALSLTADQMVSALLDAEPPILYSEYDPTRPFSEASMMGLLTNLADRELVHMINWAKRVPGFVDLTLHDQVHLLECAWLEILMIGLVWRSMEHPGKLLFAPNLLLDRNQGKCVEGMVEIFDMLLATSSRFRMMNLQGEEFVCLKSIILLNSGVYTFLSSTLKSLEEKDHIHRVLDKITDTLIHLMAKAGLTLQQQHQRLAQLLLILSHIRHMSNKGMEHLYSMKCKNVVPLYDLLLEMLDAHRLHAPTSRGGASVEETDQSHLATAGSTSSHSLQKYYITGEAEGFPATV
# ERa SRC1 inh = ER-alpha (human) coactivator binding inhibition. P03372. TR-FRET ER-alpha LBD / SRC-1 peptide, estradiol-bound. inhibition, % at 25.6 µM. 86,000 compounds, 1.7% hits; in the data active means inhibition above about 50%;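 further: 0% = receptor plus peptide control and 100% = peptide only without receptor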
# Starred values were filed as active, the others as inactive; · = no result given; [ ] = another dose, or the depositor's remark.
SMILES,Smad3 inh,ERb coact inh,ERa coact pot,ERa SRC1 inh
COc1ccc(OC)c2sc(NC(=O)c3ccc(Br)s3)nc12,-31.3,70.0*[fluorescence artefact?],126.5,81.9*[fluorescence artefact?]
Cc1cccc(N2CSC3=C(C#N)C(c4ccc(C)o4)CC(=O)N3C2)c1 (stereo unspecified),7.6,68.1*[fluorescence artefact?],60.4,82.7*
O=C(O)CC(CC(=O)Nc1nncs1)c1ccccc1 (stereo unspecified),3.7,-9.0,137.2,-5.2
Cc1ccc2c(c1)CCCN2C(=O)c1cc2ccccc2oc1=O,-19.6,12.9,91.6,5.4
COc1ccc2nc(NC(=O)Cc3cccs3)sc2c1,4.2,22.0,67.5,15.1
COc1cc(-c2noc(CCCC(=O)NC3CCCCC3)n2)cc(OC)c1OC,16.4,-4.6,107.0,-6.7
COc1ccc(C(=O)COc2ccccc2N2C(=O)C3C4C=CC(C4)C3C2=O)cc1 (stereo unspecified),8.7,2.1,58.9,50.6*[fluorescence artefact?]
O=C(O)[C@H]1CCCN1,-3.2,·,·,·
Cc1ccc(-c2csc(NC(=O)c3ccno3)n2)cc1,3.0,75.0*,28.6,73.1*
CCN(CC)S(=O)(=O)c1cc(Br)c(C)cc1OC,1.2,-4.4,150.4,-1.4
CC(C)(C)NC(=O)Cc1ccc(S(=O)(=O)N2CCCC2)s1,-2.7,39.5,54.0,57.9*[fluorescence artefact?]
COc1ccc(Oc2nc3c(c(=O)n(C)c(=O)n3C)n2Cc2ccccc2)cc1,15.9,0.7,208.4*[fluorescence artefact?],1.8
Cc1cc(NC(=O)c2cncc(Br)c2)n(-c2ccccn2)n1,-2.4,-4.6,294.0*,8.0
Cn1nc(-c2ccc(C(=O)Nc3cccc(Cl)c3)cc2)c2ccccc2c1=O,-112.1,8.8,260.5*,15.1
CCN(CC)c1ccc(NC(=O)c2cnc3ccccn3c2=O)c(C)c1,-1.5,-1.2,628.6*[fluorescence artefact?],-40.7
Cc1cccc(-n2nc3c(c2NC(=O)c2ccc(Br)o2)CSC3)c1,5.7,-0.4,210.8*,0.6
CCn1c(C)nc2cc(-c3nnc(-c4c(-c5ccccc5)noc4C)o3)ccc21,14.6,-3.0,373.3*[fluorescence artefact?],-17.6
O=c1c2ccccc2sc2nc(C3CCCCC3)n(Cc3ccco3)c(=O)c12,-5.1,38.3,222.2*,46.0
CC1(C)O[C@@H]2O[C@H]([C@@H]3COC(C)(C)O3)[C@H](N)[C@@H]2O1,10.5,·,·,·
CCc1ccc2[nH]c(=O)c(CN(Cc3ccc4c(c3)OCO4)C(=O)c3ccco3)cc2c1,-3.0,41.4,73.8,73.9*
COC(=O)c1ccsc1NC(=O)CSc1nnnn1-c1ccccc1SC,10.1,-8.9,262.6*[fluorescence artefact?],-18.7
N#Cc1c(SCC(N)=O)nsc1SCc1ccc(Cl)cc1,-1.3,0.2,78.8,0.6
Cc1ccccc1NC(=O)/C(=C/c1ccco1)c1ccccc1,0.8,-12.3,80.0,5.7
O=C(COc1ccc(Br)cc1)Nc1ccc(-c2nnc(-c3ccco3)o2)cc1,-5.1,3.0,267.8*[fluorescence artefact?],3.5
Oc1c(C(O)(c2ccccc2)c2ccc3ccccc3c2O)ccc2ccccc12,18.0,·,·,·
SMILES,Smad3 inh,ERb coact inh,ERa coact pot,ERa SRC1 inh
CCC(C)c1ccc2oc(-c3ccc(NC(=O)Cn4cnc5c(=O)n(C)c(=O)n(C)c54)cc3)nc2c1 (stereo unspecified),5.7,42.7,99.2,71.8*[fluorescence artefact?]
Cc1cc(C)n(C(=O)COc2ccccc2C)n1,-1.9,4.2,111.4,-0.4
Cc1[nH]c2ccccc2c1-c1cc(-c2cc(-c3c(C)[nH]c4ccccc34)on2)no1,3.3,·,·,·
N#Cc1c(-c2ccco2)cc(-c2ccccn2)nc1N,11.5,63.1*[fluorescence artefact?],28.0,78.0*[fluorescence artefact?]
O=C(Nc1nnc(C2CCCCC2)s1)c1ccc(Br)s1,-9.2,51.7*[fluorescence artefact?],367.1*[fluorescence artefact?],11.4
CC1CCCN(C(=O)COC(=O)c2n[nH]c3ccccc23)C1 (stereo unspecified),3.6,-6.7,114.4,56.6*
CCn1c(SCC(=O)N2CCOCC2)nc2sc3c(c2c1=O)CCCC3,2.7,-0.4,108.6,8.3
COc1ccc(NC(=O)NS(=O)(=O)c2ccc(C)cc2)c(OC)c1,9.1,18.2,92.1,5.3
CCC(=Nc1ccc(N)cc1)C1=C(O)C(C(=O)OC)C(C)(C)CC1=O (stereo unspecified),0.7,83.0*[fluorescence artefact?],123.0,3.0
COC(=O)c1c(NC(=O)Cc2cccs2)sc2c1CCCC2,-0.1,73.8*,57.1,90.0*[fluorescence artefact?]
COc1ccc(-c2nn[nH]n2)cc1OC,-7.3,1.9,96.9,-4.4
O=C(CSc1nnc(Nc2ccccc2F)s1)NCc1ccco1,3.0,69.3*,97.1,81.4*[fluorescence artefact?]
CCc1nc2sc3ccccc3c(=O)c2c(=O)n1Cc1ccco1,9.9,68.0*,57.1,75.7*[fluorescence artefact?]
c1ccc(-n2nnnc2SCc2cccc3nsnc23)cc1,4.6,-1.7,105.9,-4.7
COc1ccc(C(=O)Nc2ccc(N3CCCC3)cc2)cc1,-2.1,41.3,23.9,84.4*[fluorescence artefact?]
CC(=O)Nc1ccc2c(c1)/C(=C/c1ccc([N+](C)(C)C)cc1)c1ccccc1-2,93.1*,·,·,·
COc1ccc(OC)c(N=c2oc3c(OC)cccc3cc2C(=O)NCc2ccco2)c1,-1.4,50.4*[fluorescence artefact?],44.3,75.3*[fluorescence artefact?]
O=C(CSc1nnnn1-c1ccc2c(c1)OCCO2)OC1CCCCC1,9.1,-1.3,212.5*,-7.5
Cc1sc(NC(=O)CSc2nnc(COc3ccccc3)n2C)c(C#N)c1C,12.4,3.1,131.5,1.2
CCc1nc(SCC(=O)c2cccs2)c2oc3ccccc3c2n1,-15.6,-9.0,223.9*,-5.0
O=C1c2ccccc2C(=O)N1Cc1nc2ccccc2c(=O)n1Cc1ccco1,-8.0,57.7*[fluorescence artefact?],249.0*,59.5*[fluorescence artefact?]
C/C=C/COC(=O)c1[nH]c2c(c1C)C(=O)CC(c1ccco1)C2 (stereo unspecified),-2.6,54.7*,81.3,58.8*
CCCn1c(=O)c2ccccc2n2c(SCC(=O)Nc3cc(C)on3)nnc12,9.9,100.5*[fluorescence artefact?],92.9,6.9
O=C(O)[C@@H]1[C@H](C(=O)Nc2ncccn2)[C@@H]2C=C[C@H]1O2,-0.9,·,·,·
O=C(Cn1nc(-c2ccccc2)c2ccccc2c1=O)Nc1ccc2c(c1)nc1n2CCOC1,-10.3,47.3,208.9*[fluorescence artefact?],22.1
SMILES,Smad3 inh,ERb coact inh,ERa coact pot,ERa SRC1 inh
O=C(Nc1ccc(C(F)(F)F)cc1)C1CC(=O)N(c2ccc3c(c2)OCCO3)C1 (stereo unspecified),3.4,14.7,99.5,13.9
Cc1ccc(-n2c(=O)c(C#N)cc3c(=O)n4cccc(C)c4nc32)cc1,15.3,51.9*,140.4,62.3*
Cn1c(SCC(=O)Nc2ccc3c(c2)oc2ccccc23)nnc1-c1ccccc1,11.4,30.9,250.6*[fluorescence artefact?],51.5*
COc1ccc(-c2nnc3sc(C(C)N4C(=O)c5ccccc5C4=O)nn23)cc1 (stereo unspecified),2.3,-14.4,107.9,-5.8
CCN(CC)c1ccc(-c2nn3c(-c4n[nH]c5c4CCC5)nnc3s2)cc1,13.7,-2.4,152.1,9.3
Cc1ccc2nc(N3CCN(S(=O)(=O)c4ccc(C)c(Cl)c4)CC3)c(C#N)cc2c1,-2.1,50.1*[fluorescence artefact?],243.9*[fluorescence artefact?],48.0
CCN1N=C(c2ccccc2)Cn2c1nc1ccccc12,9.6,-2.2,94.1,5.3
